# Compound activity: PubChem, Fisher Drug Discovery Resource Center
# mcGAS RapidFire – inhibitors of mouse cGAS | Q8C6L5 | recombinant mouse cGAS, cGAMP by RapidFire MS | inhibition, % at 12.5 µM | 130,000 compounds, 0.18% hits | AID 1259397;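 active = inhibition of cGAS enzyme activity at or above 60%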;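 note: enzyme stimulated by 45 bp dsDNA with ATP and GTP substrates; cGAMP share of summed cGAMP plus half ATP and half GTP signals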
# Target sequence (Q8C6L5 whole entry, looked up): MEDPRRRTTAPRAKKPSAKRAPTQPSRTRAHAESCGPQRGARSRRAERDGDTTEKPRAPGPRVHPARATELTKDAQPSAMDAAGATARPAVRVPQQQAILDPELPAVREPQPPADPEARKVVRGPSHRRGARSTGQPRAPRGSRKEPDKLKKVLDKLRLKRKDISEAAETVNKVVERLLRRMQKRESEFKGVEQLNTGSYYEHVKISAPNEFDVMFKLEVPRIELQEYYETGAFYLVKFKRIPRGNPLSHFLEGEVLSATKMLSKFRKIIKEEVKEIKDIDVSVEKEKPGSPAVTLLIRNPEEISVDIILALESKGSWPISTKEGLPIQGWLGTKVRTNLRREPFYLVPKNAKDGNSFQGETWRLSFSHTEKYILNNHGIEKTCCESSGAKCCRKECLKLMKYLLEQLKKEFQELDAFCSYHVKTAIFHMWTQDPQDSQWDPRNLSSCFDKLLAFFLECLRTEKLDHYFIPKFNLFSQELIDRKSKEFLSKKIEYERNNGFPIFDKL
# An asterisk follows results filed as active; ! = not confirmed by another sample. The full list was thinned out, with hits kept by preference.
SMILES,mcGAS RapidFire
O=S(=O)(N=Cc1c(O)ccc2ccccc12)c1ccccc1,17
O=C(Nc1cnn(C23CC4CC(CC(C4)C2)C3)c1)c1cc(-c2ccccc2)on1,1
O=c1cc(CCn2cccn2)nc(-c2ccc(CN3CCC[C@@H]3CO)cc2)[nH]1,89*
COc1ccccc1Oc1nnnn1-c1ccccc1,8
Cc1cnc(C)c(N(C)C)n1,93*
CC(C)c1cc(-c2nn3c(C(C)(C)C)nnc3s2)n[nH]1,75*
CCN(CC)C(=O)C1CCCN(C(=O)c2oc3c(C)c(C)ccc3c2C)C1 (configuration not stated),-15
COc1cccc2c1C(=O)c1c(O)c3c(c(O)c1C2=O)C[C@@](O)(C(C)=O)C[C@@H]3OC1CC(N)C(O)C(C)O1 (some centres not stated),93*
Cc1cc(N2C(=O)c3oc4ccc(F)cc4c(=O)c3C2c2cccc([N+](=O)[O-])c2)no1 (configuration not stated),-8
N=C1CCn2nc3c(c2=N1)=C1Sc2ccccc2N1CCC3,-6
Cc1ccc(NC(=O)CC23CC4CC(CC(O)(C4)C2)C3)cc1,-1
CC(CCN1CCCC1=O)NC(=O)Cc1cccc(O)c1 (configuration not stated),2
CCCc1nnc(NC(=O)N(C)Cc2cc(Cl)cn2C)s1,-11
CC(C)c1nc(NC(=O)c2ccc(CNC(=O)C(C)(C)C)cc2)n[nH]1,77*
O=c1c2ccccc2sn1CN1CCN(S(=O)(=O)c2cccs2)CC1,3
CCc1cc2cccnc2n1S(=O)(=O)c1ccccc1,-6
O=c1c(-c2ccccc2)coc2cc(O)cc(O)c12,86*
Cc1nc(SCC(=O)c2c(N)n(C3CC3)c(=O)[nH]c2=O)n(C2CCCCC2)c1C,-3
CC1Sc2ccccc2N(Cc2ccccc2Cl)C1=O (configuration not stated),69*
COC(=O)c1cc(C2CC2)nc2c1c(-c1cccs1)nn2C1CCS(=O)(=O)C1 (configuration not stated),-8
N=C1/C(=C/c2cccs2)C(=O)N=C2SC(Cc3ccccc3)=NN12,-11
CN(C)c1nc2cc3c(cc2nc1NS(=O)(=O)c1ccccc1)OCCO3,-2
O=C(CCc1nc2ccccc2[nH]1)N1CCc2c(ncnc2N2CCOCC2)C1,-10
CN(CCOc1ccc(Cl)cc1)S(=O)(=O)c1ccc(N2CCCC2=O)cc1,-1
CCOC(=O)c1cc(C(=O)OCC)c2c(C)cc(C)cc(C)c1-2,88*
SMILES,mcGAS RapidFire
Nc1c(-c2ccccc2)cnn1-c1ccc([N+](=O)[O-])cc1,-31
CS(=O)(=O)NCc1cccc(-c2ccc(C#N)s2)c1,1
Cc1cc(C)cc(CN2C(=O)NC3(CCOc4ccccc43)C2=O)c1 (configuration not stated),-5
CCOC1(OCC)C(c2cccs2)C(C#N)(C#N)C1(OCC)OCC (configuration not stated),-2
O=C(O)c1ccccc1CN1CCCCC1CCn1cccn1 (configuration not stated),-16
O=C(Nc1ccc(C(=O)N2CCOCC2)cc1)C1C2CC3OC(=O)C1C3C2 (configuration not stated),-8
Cc1ccc(OC(C)C(=O)N2CCC(c3ccc(O)cc3)CC2)cc1 (configuration not stated),-7
CC(C)Cc1cc(-c2nn3c(-c4cnccn4)nnc3s2)n[nH]1,88*
C=CCn1cc(CN2CCn3nc(-c4nc5ccccc5n4C)cc3C2)c(C)n1,79*
CCOC(=O)c1nn(-c2ccc(C)cc2)c(=O)cc1OCC(=O)Nc1ccccc1C,-8
CC1C(c2ccccc2)=[N+]([O-])C(C)(c2ccc(F)cc2)N1O (configuration not stated),-9
CN(CC(=O)Nc1ccc(F)cc1)C(=O)Cn1cc(Br)ccc1=O,-1
CCOC(=O)N1CCC(n2c(-c3ccc(OC)cc3)csc2=Nc2ccccc2SC)CC1,0
O=C(CN1CCOC1=O)N(CC1CCN(C2Cc3ccccc3C2)CC1)CC1CCCO1 (configuration not stated),-12
Cn1c(-c2ccc(CN3CCn4cncc4C3)o2)nc2ccccc21,-16
Cc1cc(=O)oc2c(-c3cc(-c4cccs4)nc(N)n3)c(O)ccc12,-6
COc1c(Cl)cc(C(=O)NCCn2cccc2)cc1Cl,-3
O=C1C2C3C=CC(C3)C2C(=O)N1c1ccccc1 (configuration not stated),-4
CCOC(=O)c1c(NC(=O)c2cc3ccccc3o2)sc(C(N)=O)c1C,-5
O=C1Nc2ccc(Br)cc2/C1=c1/sc2n(c1=O)CCN=2,81*
C[n+]1c(C2C(=N)N(c3ccccc3)CC2=O)sc2ccccc21 (configuration not stated),-5
CCN(CC)CCNc1nc2c(F)cccc2s1,-29
O=C(O)CSc1nnc(Cn2cccn2)n1-c1cccc2ccccc12,-18
CCCOC(=O)C1=C(C)N(C)C(=O)NC1c1ccc([N+](=O)[O-])cc1 (configuration not stated),2
CCCCc1cc(=O)[nH]c(-c2ccc(CN3CCN(C(=O)N(C)C)CC3)cc2)n1,10
SMILES,mcGAS RapidFire
Cc1ccc2c(c1)c(CNC(=O)C1CNCC(=O)N1)nn2C (configuration not stated),64*
CCn1nnc2c(NCCCOC(C)C)ncnc21,-16
CCCCn1ccc2c(nnc3c(-c4ccccc4)cnn32)c1=O,-9
O=C(Cn1cnnn1)Nc1nc(-c2cccc3ccccc23)cs1,3
CC1ON=C(c2ccco2)N(Cc2ccc(S(C)(=O)=O)cc2)C1=O (configuration not stated),66*
COc1cccc(CNC(=O)C(=O)NCC(c2ccco2)N2CCc3ccccc32)c1 (configuration not stated),-7
COc1cccc(C=C2SC(=S)N(C)C2=O)c1OC(C)C,-19
CCOC(=O)C1(C)CCCCN1C(=O)c1ccc(OC)c(OC)c1 (configuration not stated),-5
